# Measurements published in PubChem BioAssay (NCI).
# The panel holds about 83,000 compounds, 20% with a hit somewhere; the sample as a whole holds those more often.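 Plates (96-well) were seeded with cells, treated with compound at one concentration, and incubated for 48 hours before percent growth was determined.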 A number with no mark means an inactive call. The source made the active and inactive calls. The calls were made as follows: active = growth percent below 10; inactive = the rest.
# Experiments:
# Experiment in all cases: NCI-60 one-dose screen, 48 h (100 = growth as untreated, 0 = no growth, -100 = all killed)
# Settings in all cases: 10 µM unless noted
# [1] = tested on: NCI-H23 lung
# [2] = tested on: NCI-H226 lung
# [3] = tested on: NCI-H322M lung
# [4] = tested on: HOP-62 NSCLC
# [5] = tested on: NCI-H460 lung
# [6] = tested on: HOP-92 NSCLC
# [7] = tested on: NCI-H522 lung
# [8] = tested on: A549/ATCC NSCLC
# [9] = tested on: 786-0 renal
# [10] = tested on: COLO 205 colon
# [11] = tested on: DU-145 prostate
# [12] = tested on: MALME-3M melanoma
# [13] = tested on: MDA-MB-231 breast
# [14] = tested on: SF-268 CNS
# [15] = tested on: SF-295 CNS
# [16] = tested on: SF-539 CNS
# [17] = tested on: M14 melanoma
# [18] = tested on: RXF 393 renal
# [19] = tested on: UACC-257 melanoma
# [20] = tested on: K-562 leukemia
SMILES,growth [1],growth [2],growth [3],growth [4],growth [5],growth [6],growth [7],growth [8],growth [9],growth [10],growth [11],growth [12],growth [13],growth [14],growth [15],growth [16],growth [17],growth [18],growth [19],growth [20]
CC(=O)OCCC/C(=C/c1cc2ccccc2c2ccccc12)[N+](=O)[O-],-76.5% (active),-51.6% (active),58.2%,-61.3% (active),-18.5% (active),-76% (active),-59.9% (active),-94.6% (active),-89.5% (active),-85.9% (active),-100% (active),-71% (active),-54.3% (active),-89.6% (active),7.66% (active),-100% (active),-69.9% (active),–,–,–
CN(C)C(=S)N=Nc1c(O)[nH]c2ccccc12,28.2%,4.04% (active),24.6%,10.9%,-4.55% (active),-6.97% (active),27.4%,-10.6% (active),8.93% (active),19.7%,31.6%,30.8%,49.1%,14.6%,17.5%,9.37% (active),-6.4% (active),–,–,–
CCNC(=O)Oc1ccc(/C(=C(\C)c2ccc(Cl)cc2)c2ccc(OCCN3CCCCC3)cc2)cc1,65.1%,78.2%,75.2%,58.7%,22.3%,68.8%,80%,46.1%,41.9%,-60.9% (active),72.8%,-8.7% (active),51.8%,55%,42.7%,47.8%,-46.5% (active),49.1%,-33.9% (active),–
O=c1ccccc(-c2ccc(Br)cc2)c1O,13.9%,18.2%,21.1%,10.6%,2.75% (active),58%,19.2%,11%,8.52% (active),22.7%,20.3%,10.6%,32.9%,12.8%,17.9%,-0.947% (active),-10.8% (active),46.2%,1.13% (active),–
CN1CCN=C1c1ccc(NC(=O)c2ccc(C(=O)Nc3ccc(C4=NCCN4C)cc3)cc2)cc1,90.2%,98.6%,92.2%,97.8%,91%,82.5%,87%,101%,101%,99.6%,119%,80.6%,103%,111%,92.9%,94.1%,95.9%,–,–,–
Cc1cc2c3ccccc3ccc2[n+]2ccccc12,46.4%,43.4%,47.2%,9.19% (active),63.1%,71.5%,-10.1% (active),-16.9% (active),24%,54.1%,86.9%,-5.59% (active),81.6%,-24.6% (active),22.6%,42.5%,68.2%,–,–,–
N#Cc1nnn(-c2ccc(S(N)(=O)=O)cc2)c1NC(=O)CCl,100%,95.5%,93.4%,92.2%,104%,96.1%,95%,92.9%,98%,110%,107%,102%,102%,97.6%,98.2%,98.8%,95.4%,109%,89%,–
O=C(/C=C/c1ccc(C(F)(F)F)cc1)Nc1ccc(C=C2c3ccccc3C(=O)c3ccccc32)cc1,49.2%,67.8%,97.3%,78.8%,62.3%,55.6%,20.8%,44.6%,62.1%,66.5%,72.4%,76.6%,77.3%,67.3%,59.2%,83.5%,59.1%,68.4%,35.1%,–
COc1cccc2c1C(=O)c1c(O)c3c(c(O)c1C2=O)C[C@](O)(C(=O)CO)C[C@H]3O[C@@H]1C[C@@H](NC(=O)CCCN(C)C2(c3ccc(F)cc3)CC3CCC2C3)[C@H](O)[C@@H](C)O1 (stereo not given in full),-59.7% (active),65.2%,49.1%,58.5%,-86.8% (active),48.7%,-82.7% (active),-80.1% (active),-94.2% (active),-76.2% (active),-48.4% (active),-83.2% (active),-76.4% (active),-82.4% (active),-92.9% (active),-81.6% (active),-86.8% (active),-95.8% (active),-26.9% (active),–
FC(F)(F)c1nc2c(NCc3ccc(-c4ccccc4)cc3)cccc2[nH]1,80.8%,79%,85.8%,106%,44.8%,62%,50.8%,55.5%,85%,–,81.2%,71.4%,57.7%,76.5%,88.9%,81.3%,90.1%,85.7%,87.7%,6.87% (active)
COc1ccc(O)c(N=Nc2nccs2)c1,87.9%,92.2%,91.4%,94.2%,101%,49.4%,88.2%,91.1%,70.6%,94.8%,94.9%,102%,39.3%,67.9%,103%,96.8%,105%,87.9%,93.7%,–
Cc1ccc(C(SCC(N)C(=O)O)(c2ccccc2)c2ccc(C)cc2)cc1 (stereo not given),12.6%,56.3%,29.4%,31.9%,9.22% (active),-10.1% (active),-19% (active),-2.96% (active),25.1%,-3.13% (active),-43.8% (active),19.8%,-12.7% (active),20.5%,14.7%,-5.21% (active),-34.4% (active),–,–,–
CCc1c(Nc2ccccc2C)nc(N)[nH]c1=O,117%,103%,103%,100%,108%,93.7%,99%,114%,109%,109%,111%,102%,114%,101%,105%,103%,106%,112%,115%,–
CCOC(=O)c1sc(Nc2ccc(Cl)cc2)nc1C,19.3%,21.9%,53.4%,28.3%,19.3%,-20.9% (active),-14.4% (active),15.2%,25%,11%,35.5%,36.7%,1.04% (active),30%,16.3%,25.3%,12.9%,10.9%,7.95% (active),–
COc1cc(-c2nn(-c3ccc(C(=O)O)cc3)cc2C(=O)O)ccc1O,63%,102%,98.5%,61.6%,61.9%,58.8%,12%,78.2%,78.3%,113%,89.3%,57.1%,93.3%,70.3%,94.4%,47.7%,33.5%,91.5%,103%,–
CCCCC(=O)OCC1OC(n2cnc3c(=S)nc[nH]c32)C(OC(=O)CCCC)C1OC(=O)CCCC (stereo not given),27.5%,31.4%,36.4%,25.4%,30.3%,20.2%,34.5%,39.8%,20.5%,38.8%,32%,49.5%,35.6%,39%,30.3%,20.2%,–,–,–,–
CSc1ccc(-c2ccccc(=O)c2O)cc1,21.9%,16.1%,19.5%,3.95% (active),2.89% (active),49.5%,24.1%,11.5%,8.4% (active),22.6%,21%,15.6%,36.8%,11.5%,19.4%,4.03% (active),-6.35% (active),39.3%,-4.11% (active),–
